# Compounds with a hit are over-represented: about 9.2% of the library has one in this group of screens.
# ELG1 repair inh = blocks ELG1-dependent DNA repair in HEK293T cells; actives 2.3% (n = 330,000); Potency, µM (series often up to 46.1 µM), for the others: at the highest dose activity change, negative = inhibition, most hits filed as inhibitors; HEK293T ELG1-luciferase reporter, luminescence, 16 h; DNA damage induced by 5-fluorouridine; AID 504467; also: % is scaled to controls: 0 for no effect and ±100 for the full control effect; nearly all actives have a fitted effect of over 55% in size
#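 Luminescence from the luciferase reporter, measured 30 min after ONE-Glo reagent at room temperature, was the read-out. Beforehand, 2,000 cells per well were exposed for 16 hr at 37 °C to 5-fluorouridine together with compound or vehicle.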
# FLuc modulator = counter-screen for miR-21 project: firefly luciferase inhibitors or activators; P08659; purified FLuc, Km substrates, luminescence inhibition; Potency, µM (top dose mostly 57.5 µM), without a hit: top-dose activity change, negative = inhibition, hits mostly inhibitors; actives 6.9% (n = 360,000); AID 588342;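 also: plate controls were vehicle for no effect and reference inhibitor for full effect; nearly all actives have a fitted effect of over 55% in size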
# Target sequence (P08659 whole entry, looked up): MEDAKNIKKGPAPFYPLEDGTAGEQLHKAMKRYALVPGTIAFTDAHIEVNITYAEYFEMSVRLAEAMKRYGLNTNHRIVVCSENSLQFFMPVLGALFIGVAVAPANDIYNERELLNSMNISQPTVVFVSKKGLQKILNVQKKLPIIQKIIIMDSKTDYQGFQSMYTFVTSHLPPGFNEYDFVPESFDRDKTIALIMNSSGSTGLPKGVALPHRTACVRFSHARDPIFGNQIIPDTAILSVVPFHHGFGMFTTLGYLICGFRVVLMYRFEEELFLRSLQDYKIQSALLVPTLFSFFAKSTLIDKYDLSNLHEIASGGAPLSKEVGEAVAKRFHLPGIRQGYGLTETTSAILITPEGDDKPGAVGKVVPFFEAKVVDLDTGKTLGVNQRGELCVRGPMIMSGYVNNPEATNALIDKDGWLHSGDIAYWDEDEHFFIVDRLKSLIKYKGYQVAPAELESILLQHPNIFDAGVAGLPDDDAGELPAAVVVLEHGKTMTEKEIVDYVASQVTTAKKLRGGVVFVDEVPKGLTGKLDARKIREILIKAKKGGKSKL
#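 Biochemical qHTS of compounds, final roughly 60 µM downward over six points, against 10 nM purified firefly luciferase using Km concentrations of substrates (10 uM D-luciferin, 10 uM ATP) in Tris acetate pH 7.5 buffer; luminescence output.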
# SMN2 splice up = SMN2 splice variant enhancement | AID 1458 | HEK293 SMN2-luciferase splicing reporter, luminescence, 30-36 h | actives 2.8% (n = 210,000) | Potency, µM (titrated, usually from 46.1 µM), inactives show at the top dose activity change, positive = activation, most hits filed as activators; also: % of control where 0% means no effect; nearly all actives have a fitted effect of over 55% in size
#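 HEK293 cells carry an SMN2 […]–luciferase reporter in which exon 7 inclusion puts luciferase in frame. Cells were plated 10-12 h before compound addition, then incubated 30-36 h at 37C. ONE-Glo luminescence was read; sodium butyrate at 4.5 mM final served as control.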
# ELG1 genotoxic = inducers of genotoxicity in HEK293T ELG1-luciferase cells. AID 504466. HEK293T ELG1-luciferase reporter, luminescence, 16 h. actives 1.3% (n = 330,000). Potency, µM (titrated, usually from 46 µM), without a hit: top-dose activity change, positive = activation, usual class: activators; also: % of control where 0% means no effect; nearly all actives have a fitted effect of over 60% in size
#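 Luminescence read-out: rising ELG1-luciferase signal, reflecting elevated ELG1 protein under genetic stress, flags genotoxic compounds. Cells were treated for 16 hr at 37 °C before ONE-Glo detection.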
# NPC1 prom act = NPC1 promoter activation; Huh7 NPC1 promoter luciferase reporter, 24 h; Potency, µM (series often up to 9.22 µM), inactives show top-dose activation, usual class: activators; actives 2.4% (n = 320,000); AID 485313; also: % of control where 0% means no effect; nearly all actives have a fitted effect of over 60% in size
#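 Quantitative HTS used a cell-based reporter: Huh7 cells stably bearing the NPC1 promoter upstream of luciferase were treated with compounds for 24 h, and promoter activation was read as luminescence.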
# Rab9 promoter act = Rab9 promoter activation; Potency, µM (top dose mostly 9.22 µM), for the others: top-dose activation, negative = inhibition, hits mostly activators; AID 485297; Huh7 Rab9 promoter-luciferase reporter, luminescence, 24 h; actives 2.8% (n = 320,000); also: % of control where 0% means no effect; nearly all actives have a fitted effect of over 60% in size
#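 Luciferase signal after 10 min detection reagent at ambient indicates Rab9 promoter upregulation; stably transfected Huh7 cells were treated 24 h with compound in DMSO at 37 °C, 5% CO2.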
# * marks the source's active call; other numbers are inactive results; ? = inconclusive; . = no result given; [ ] = dose if it differs, or a comment. Calls follow the shape of the dose curve; as a rule, active = well fitted curve in the direction sought with a large enough effect; inconclusive = small, poorly fitted or top-dose-only effect, or another doubt; inactive = no such curve, though single readings can be large; an effect the other way counts as inactive or inconclusive. Potency is read from the fitted curve at half-maximal effect.
SMILES,ELG1 repair inh,FLuc modulator,SMN2 splice up,ELG1 genotoxic,NPC1 prom act,Rab9 promoter act
Cn1c(C(=O)N/N=C/c2ccccc2)cc2ccccc21,?,2.7µM*,.,?,?,2.8µM*
COc1ccc(OC)c(S(=O)(=O)N(C)CC(=O)Nc2ccc3c(c2)OCO3)c1,-14%,-13%,5%,4%,-1%,0%
CC(C)c1cnc2c(c1SCC(=O)Nc1cccc(F)c1)c(=O)n(C)c(=O)n2C,.,-11%,.,.,.,.
Cc1ccc(C(=O)Nc2ccc(N3CCN(S(C)(=O)=O)CC3)cc2)cc1,27%,0%,6%,8%,12%,24%
O=C(NCc1cn(-c2ccccc2)nc1-c1ccccc1)c1cccc([N+](=O)[O-])c1,21µM*,?,4%,0%,1%,-1%
CCN(CC)S(=O)(=O)c1cccc(C(=O)N/N=C/c2c(C)nn(-c3ccccc3)c2Cl)c1,16%,3%,-20%,8%,3%,-1%
COc1ccc(OC)c(CC(NC(C)=O)C(=O)NC2CCN(c3cc(C)nc4ncnn34)CC2)c1 (stereo not given),7%,-2%,.,0%,-6%,-7%
Cc1cc(C)n2nc(-c3ccc(F)cc3)nc2n1,?,17µM*,?,?,4µM*,?
Cc1ccc2nc(-c3ccc(Cl)s3)c(Nc3ccc4c(c3)OCCO4)n2c1,.,?,14%,.,.,.
CCOC(=O)C1=C(C)N(C[C@@H]2CC[C@@H](Cc3ccc(-c4ccccc4)cc3)O2)C(=O)NC1C1CC1 (stereo not given in full),?,.,.,-1%,.,.
COC(=O)c1sccc1S(=O)(=O)N1CCN(c2ccccc2)CC1,.,0%,.,.,.,.
Cc1ccc2cc(NC(=O)c3ccc(C(C)(C)C)cc3)ccc2n1,?,9.5µM*,.,-15%,-2%,2%
O=C(NCCCn1ccnc1)c1cn(-c2ccccc2)nc1-c1ccc(F)cc1,1%,11µM*,12%,5%,9%,9%
Cc1cccnc1NC(=O)Nc1ccc(F)cc1,?,?,17%,?,?,?
Cc1cc(C(=O)COC(=O)c2ccc([N+](=O)[O-])o2)c(C)n1CC1CCCO1 (stereo not given),14%,11µM*,-3%,0%,-1%,2%
COc1ccc(NC(=O)c2cc(C)on2)cc1,?,21µM*,11µM*,?,2.8µM*,2.8µM*
COc1cc(C)cc2oc(=O)c(CC(=O)N3CCN(C(=O)C4COc5ccccc5O4)CC3)c(C)c12 (stereo not given),?,-1%,.,-12%,-3%,0%
O=C(Nc1ccn(-c2ccccc2)n1)c1ccc(Cl)cc1,?,13µM*,7%[1.84 µM],10%,13%,16%
Cn1ccc2cc(-c3ccc4ncnc(NCc5cccnc5)c4c3)ccc21,.,19µM*,.,.,-3%,-2%
Cc1ccc(-c2nc(SCC(=O)N3CCc4ccccc43)c3c(=O)n(C)c(=O)n(C)c3n2)cc1,.,2%,.,.,.,.
O=C(O)COc1ccc(C(=O)Cc2ccc3c(c2)OCCCO3)c(O)c1,5%,27µM*,-22%,-3%,-3%,-3%
CCOc1ccc(C(=O)Nc2ccc(OCc3cc(=O)n4cccc(C)c4n3)cc2)cc1,.,-6%,.,.,.,.
O=C(c1cc(-c2ccccc2Cl)nc2ccccc12)N1CCN(c2ccccc2O)CC1,13µM*,5%,.,-8%,-1%,1%
c1ccc(-c2noc(-c3cccc4ccccc34)n2)cc1,?,6µM*,11µM*,?,26%,14%
CC(C)(C)c1ccc(C(=O)Nc2ccccc2C(=O)NCCN2CCOCC2)cc1,?,5.4µM*,.,15%,29%,8%
SMILES,ELG1 repair inh,FLuc modulator,SMN2 splice up,ELG1 genotoxic,NPC1 prom act,Rab9 promoter act
COc1ccc(/C=C2\SC(=S)N(NC(=O)c3ccncc3)C2=O)cc1OC,9%,?,9%,1%,-3%,-3%
CC(=O)c1cccc(NC(=O)c2ccc(N(C)S(=O)(=O)c3ccc(C)cc3)cc2)c1,16µM*,-3%,.,-17%,1%,4%
CC(=O)NCCc1nc2cc(NC(=O)c3cccc([N+](=O)[O-])c3)ccc2n1C,?,?,.,?,2.8µM*,2.8µM*
O=C(CSc1nccn1-c1ccc(Cl)cc1)Nc1nc2ccccc2s1,.,-6%,.,.,.,.
COc1ccc(/C=C2\C(=O)OCc3cc(OC)c(OC)cc32)cc1OC,1%,13µM*,12%,18%,3%,-12%
Cc1ccc(NC(=O)Cn2c(SCc3ccc(F)cc3)nc3cccnc32)cc1F,.,-18%,.,.,.,.
CCOC(=O)N1CCN(C(=O)CCCCn2c(=S)[nH]c3ccsc3c2=O)CC1,-3%,4%,-23%,0%,-1%,-9%
Clc1nc(-c2cccnc2)nc2scc(-c3ccccc3)c12,?,12µM*,15%,?,?,28%
CCOc1ccc(/C=N/NC(=O)c2cc3c(OC)cc(OC)c(OC)c3[nH]2)cc1,8.2µM*,?,.,-16%,-6%,-5%[1.84 µM]
Cc1ccc(-c2cc(C(=O)N(C)CC(=O)Nc3ccccc3Br)c3ccccc3n2)o1,5.2µM*,?,.,-4%,11%,-1%
COC(=O)Nc1nc2ccc(C(=O)c3ccccc3)cc2[nH]1,.,.,23%,.,.,.
CCCCNC(=O)c1ccc(N2CCC3(CC2)OCCO3)c([N+](=O)[O-])c1,-29%,-2%,-7%,-2%,0%,-4%
CCS(=O)(=O)N1CCc2cc(C(=O)NCCc3ccccc3)ccc21,.,-4%,.,.,.,.
COc1ccc(-c2ccc3c(N)c(C(=O)Nc4cccc(C)c4)sc3n2)cc1,.,1%,1.8µM*,.,.,.
O=C1CCCC/C1=C/Nc1ccc2c(c1)OCO2,?,11µM*,?,?,2.8µM*,3.5µM*
O=S(=O)(c1ccccc1)N1CCC2(CCCN(Cc3nccs3)C2)CC1,.,.,-14%,.,.,.
O=S(=O)(c1ccccc1)c1nc(NCc2cccnc2)sc1Cl,-1%,6%,-56%,-2%,-1%,1%
CC(C)Cn1c(N)c(C(=O)COC(=O)c2cc(-c3ccccc3)nc3ccccc23)c(=O)n(C)c1=O,7.3µM*,-5%,-39%,-7%,-9%,-4%
Cc1sc(NC(=O)c2ccc(OCC(C)C)cc2)c(C(N)=O)c1-c1ccc(Cl)cc1Cl,-15%,0%,-42%,-6%,-13%,-10%
COc1cc(OC)c2cc(C(=O)N/N=C/c3ccccc3O)[nH]c2c1,-15%,-5%,.,?,-45%,-34%
CC1(C)Cc2nc3sc4c(SCC(=O)NCc5ccccc5)ncnc4c3cc2CO1,?,2.7µM*,?,4.1µM*,26%,23%
